# Measurements taken from PubChem BioAssay (Tox21).
# Unmarked numbers belong to inactive results. Inconclusive results are not listed. Where a call stands in place of a potency, no number is given. Calls of active or inactive are those of the source. Unless noted, calls follow the shape of the dose curve; as a rule, active = well fitted curve in the direction sought with a large enough effect in the repeat runs; inconclusive = weak or mixed curves; inactive = no such curve, though single readings can be large; an effect the other way counts as inactive or inconclusive.
# Columns and labels:
# [1] = A CellTox Green Cytotoxicity Assay to monitor cytotoxicity in HepG2 cells - 0 hour (AID 1224882); also: nearly all actives have a fitted effect of over 35% in size
# In short: (§1)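 First, HepG2 cells (600/well) mixed with reagent were plated; second, after 5 h at 37 C they received compounds via pintool; third, fluorescence was measured at 0 h through 40 h at 8 h intervals.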
# [2] = A CellTox Green Cytotoxicity Assay to monitor cytotoxicity in HepG2 cells - 32 hour (AID 1224883); also: nearly all actives have a fitted effect of over 50% in size; also: potency is read from the fitted curve at half-maximal effect
# In short: as §1
# [3] = A CellTox Green Cytotoxicity Assay to monitor cytotoxicity in HEK293 cells - 8 hour (AID 1224884); also: nearly all actives have a fitted effect of over 35% in size
# In short: (§2)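 Dead-cell fluorescence measured kinetically: asymmetric cyanine dye, HEK293, 600 cells/well, 5 h settle, 23 nL cpd/DMSO, 37 C, reads 0–40 h every 8 h.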
# [4] = qHTS RealTime-Glo MT Cell Viability Assay in HepG2 cells - 16 hour (AID 1224885); also: nearly all actives have a fitted effect of over 50% in size
# In short: (§3)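 Compound treatment began 5 h after plating HepG2 cells (600/well) with NanoLuc luciferase and prosubstrate. Plates stayed at 37 C for 40 h; luminescence was captured at six time points, 0 h through 40 h.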
# [5] = A CellTox Green Cytotoxicity Assay to monitor cytotoxicity in HEK293 cells - 16 hour (AID 1224888); also: nearly all actives have a fitted effect of over 35% in size
# In short: as §2
# [6] = qHTS RealTime-Glo MT Cell Viability Assay in HepG2 cells - 0 hour (AID 1224889); also: nearly all actives have a fitted effect of over 50% in size
# In short: as §3
# [7] = A CellTox Green Cytotoxicity Assay to monitor cytotoxicity in HepG2 cells - 8 hour (AID 1224890); also: nearly all actives have a fitted effect of over 45% in size
# In short: as §1
# [8] = qHTS assay to identify small molecule antagonists of the estrogen receptor alpha (ER-alpha) signaling pathway using the BG1 cell line in the presence of 0.1 nM 17-beta-estradiol - cell viability counter screen (AID 1259241); also: nearly all actives have a fitted effect of over 40% in size
# In short: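 VM7Luc4E2 cells (endogenous ER-alpha, 4×ERE-luciferase), hormone-starved 5 days in charcoal-stripped FBS, were treated with compounds plus 0.1 nM 17beta-estradiol for 22 hr at 37C; viability read in same wells as CellTiter-Fluor live-cell protease fluorescence.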
# [9] = qHTS assay to identify small molecule antagonists of the androgen receptor (AR) signaling pathway using the MDA cell line in the presence of 0.5 nM R1881 - cell viability counter screen (AID 1259242); also: nearly all actives have a fitted effect of over 45% in size
# In short: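 qHTS format. MDA-kb2 (MMTV-luc, AR/GR responsive) + cpd + 0.5 nM R1881 final, 16 hr 37C/0% CO2 → CellTiter-Fluor 30 min → fluorescence intensity.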
# [10] = target: Estrogen receptor (Homo sapiens) (UniProt P03372); assay: qHTS assay to identify small molecule antagonists of the estrogen receptor alpha (ER-alpha) signaling pathway using the BG1 cell line in the presence of 0.1 nM 17-beta-estradiol (AID 1259244); also: nearly all actives have a fitted effect of over 50% in size
# Estrogen receptor (Homo sapiens), sequence (P03372 whole entry, looked up): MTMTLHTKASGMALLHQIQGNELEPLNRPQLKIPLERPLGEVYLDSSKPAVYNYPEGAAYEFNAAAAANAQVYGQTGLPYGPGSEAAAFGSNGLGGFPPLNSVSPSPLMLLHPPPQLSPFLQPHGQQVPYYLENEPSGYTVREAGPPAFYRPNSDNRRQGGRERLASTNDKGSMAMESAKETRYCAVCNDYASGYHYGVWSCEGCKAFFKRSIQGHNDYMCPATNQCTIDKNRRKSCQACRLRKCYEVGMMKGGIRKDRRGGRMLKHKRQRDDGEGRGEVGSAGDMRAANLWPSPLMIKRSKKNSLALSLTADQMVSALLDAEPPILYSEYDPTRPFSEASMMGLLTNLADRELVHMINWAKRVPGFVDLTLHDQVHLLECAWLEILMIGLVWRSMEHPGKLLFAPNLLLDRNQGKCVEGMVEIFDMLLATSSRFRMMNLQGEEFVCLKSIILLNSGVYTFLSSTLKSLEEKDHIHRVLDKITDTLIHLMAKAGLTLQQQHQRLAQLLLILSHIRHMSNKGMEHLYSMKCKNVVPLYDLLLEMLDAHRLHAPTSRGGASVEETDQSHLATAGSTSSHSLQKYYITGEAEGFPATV
# In short: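 Reporter is a stably transfected luciferase under four estrogen responsive elements in VM7Luc4E2 cells expressing native full-length ER-alpha; inhibition of 0.1 nM (final) 17beta-estradiol-driven signal over 22 h is read by luminescence.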
# [11] = qHTS assay to identify small molecule HDAC inhibitors (AID 1259364); also: potency is read from the fitted curve at half-maximal effect;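 also: wild-type HCT-116 cells with endogenous class I/II HDAC activity; nearly all actives have a fitted effect of over 45% in size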
# In short: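 Quantitative high-throughput format: overnight-seeded HCT-116 cells got compounds for 2 hr at 37C; HDAC-Glo I/II reagent added, 30 min RT, luminescence measured.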
# [12] = qHTS assay to identify small molecule HDAC inhibitors - cell viability counter screen (AID 1259365)
# In short: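 Wild-type HCT-116 cells were seeded at 1,500 per well, incubated overnight at 37 C, then exposed to compounds in DMSO for 2hr. Viability was read by CellTiter-Glo luminescence after 30min at room temperature.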
# [13] = qHTS assay to identify small molecule agonists of the sonic hedgehog signaling (Shh) pathway - cell viability counter screen (AID 1259366); also: nearly all actives have a fitted effect of over 50% in size
# In short: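 NIH/3T3-derived 3T3 Gli1-Luc cells (stable Gli1-responsive firefly luciferase reporter) were seeded, rested 4 hr at 37 C/5% CO2, then exposed to compounds in DMSO for 24 hr; viability was read by CellTiter-Fluor fluorescence in the same wells.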
# [14] = qHTS assay to identify small molecule antagonists of the sonic hedgehog signaling (Shh) pathway - cell viability counter screen (AID 1259367); also: nearly all actives have a fitted effect of over 55% in size
# In short: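 Cytotoxicity was assessed in parallel with Shh reporter activity by measuring live-cell protease fluorescence (CellTiter-Fluor) in NIH/3T3 cells stably carrying Gli1-Luc, treated with compound under conditioned medium stimulation for 23 hr plus 1 hr reagent incubation.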
# [15] = qHTS assay to identify small molecule antagonists of the sonic hedgehog signaling (Shh) pathway (AID 1259369; calls by dose curve; also: nearly all actives have a fitted effect of over 45% in size; also: potency is read from the fitted curve at half-maximal effect)
# In short: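 Stable Gli1-Luc reporter NIH/3T3 clone; quantitative HTS in stimulated mode with conditioned medium. Luminescence measured after 24hr compound treatment at 37 C.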
# [16] = qHTS RealTime-Glo MT Cell Viability Assay in HEK293 cells - 8 hour (AID 1224887)
# In short: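 600 HEK293 cells per well, dispensed already mixed with RealTime-Glo MT reagents. Compound dosing came 5 h later. The same wells were read for luminescence at 0, 8, 16, 24, 32 and 40 h of exposure at 37 C.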
# [17] = target: Androgen receptor (Homo sapiens) (UniProt P10275); assay: qHTS assay to identify small molecule antagonists of the androgen receptor (AR) signaling pathway using the MDA cell line in the presence of 0.5 nM R1881 (AID 1259243); also: nearly all actives have a fitted effect of over 50% in size; also: potency is read from the fitted curve at half-maximal effect
# Androgen receptor (Homo sapiens), sequence (P10275 whole entry, looked up): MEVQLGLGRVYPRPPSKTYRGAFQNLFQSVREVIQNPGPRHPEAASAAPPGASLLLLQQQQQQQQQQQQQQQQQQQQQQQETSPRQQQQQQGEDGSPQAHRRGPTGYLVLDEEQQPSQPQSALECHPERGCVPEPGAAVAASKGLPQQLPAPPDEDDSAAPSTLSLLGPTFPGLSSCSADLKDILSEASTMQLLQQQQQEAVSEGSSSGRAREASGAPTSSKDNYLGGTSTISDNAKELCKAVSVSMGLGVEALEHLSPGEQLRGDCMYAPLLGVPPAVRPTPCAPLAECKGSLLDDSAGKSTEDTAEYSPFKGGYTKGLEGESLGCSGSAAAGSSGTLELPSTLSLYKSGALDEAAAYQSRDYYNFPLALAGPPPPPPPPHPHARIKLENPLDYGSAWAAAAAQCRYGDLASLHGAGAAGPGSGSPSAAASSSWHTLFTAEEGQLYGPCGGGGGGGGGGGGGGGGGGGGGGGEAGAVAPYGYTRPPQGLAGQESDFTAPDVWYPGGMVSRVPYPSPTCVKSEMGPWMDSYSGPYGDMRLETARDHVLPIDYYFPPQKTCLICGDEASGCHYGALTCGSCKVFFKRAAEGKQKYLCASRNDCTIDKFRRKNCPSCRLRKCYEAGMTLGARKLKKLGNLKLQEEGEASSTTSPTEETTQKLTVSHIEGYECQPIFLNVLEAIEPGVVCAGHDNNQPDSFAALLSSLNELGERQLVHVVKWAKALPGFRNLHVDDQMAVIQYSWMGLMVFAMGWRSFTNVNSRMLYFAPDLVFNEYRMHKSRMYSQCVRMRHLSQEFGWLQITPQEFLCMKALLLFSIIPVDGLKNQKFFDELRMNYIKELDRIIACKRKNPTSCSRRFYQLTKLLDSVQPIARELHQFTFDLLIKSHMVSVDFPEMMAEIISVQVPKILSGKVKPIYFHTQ
# In short: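 Antagonist mode quantitative HTS in MDA-kb2 MMTV-luciferase cells, agonist R1881 at 0.5 nM final, 16 hr exposure at 37C and 0% CO2, luminescent detection.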
# [18] = qHTS assay to identify small molecule agonists of the sonic hedgehog signaling (Shh) pathway (AID 1259368; calls by dose curve; also: series mostly up to about 92 µM; nearly all actives have a fitted effect of over 15% in size)
# In short: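 Quantitative high-throughput format using a Gli1-driven firefly luciferase reporter line derived from NIH/3T3 cells. After a 24 hr compound treatment at 37 C and 5% CO2, luminescence reported Gli1 response element activity.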
# [19] = qHTS assay to identify small molecule phospholipidosis (PLD) inducers (AID 1259344; active = well fitted curve in the direction sought with a large enough effect; an effect the other way counts as inactive or inconclusive)
# In short: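 Cells (HepG2, 900 per well) attach for 4 h, receive LipidTOX Red and compound together, incubate 24 h at 37 C, are fixed 30 min with paraformaldehyde/Hoechst, then imaged at one site per well.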
# [20] = qHTS RealTime-Glo MT Cell Viability Assay in HEK293 cells - 24 hour (AID 1224886)
# In short: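 Quantitative high-throughput screen of the Tox21 10K library in HEK293: cells and RealTime-Glo reagents plated together, compound added at 5 h, luminescence monitored through 40 h at 37 C.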
Compound,Potency [1],Potency [2],Potency [3],outcome [4],Potency [5],Potency [6],Potency [7],Potency [8],outcome [9],Potency [10],Potency [11],outcome [12],Potency [13],Potency [14],Potency [15],Potency [16],Potency [17],Potency [18],outcome [19],Potency [20]
OCc1c2ccccc2cc2ccccc12,inactive,inactive,inactive,inactive,inactive,inactive,inactive,inactive,inactive,inactive,inactive,inactive,inactive,inactive,inactive,,,,,
CN1CCN(C2=Nc3cc(F)ccc3Cc3ccccc32)CC1,inactive,inactive,inactive,,inactive,inactive,inactive,inactive,inactive,inactive,inactive,inactive,inactive,inactive,,inactive,16.8 µM (active),inactive,,
CCOc1ccccc1N,inactive,inactive,inactive,inactive,inactive,inactive,inactive,inactive,,,inactive,inactive,inactive,inactive,inactive,inactive,,inactive,,
Cc1ccc([N+](=O)[O-])cc1Cl,inactive,inactive,inactive,inactive,,inactive,inactive,inactive,inactive,,inactive,inactive,inactive,inactive,,inactive,,inactive,,
Cc1ccccc1C(=O)Nc1ccc(C(=O)N2CCCC(O)c3cc(Cl)ccc32)c(C)c1 (stereo unspecified),inactive,inactive,inactive,inactive,inactive,inactive,inactive,inactive,inactive,,inactive,inactive,inactive,inactive,inactive,,,inactive,,
Cc1c(-c2ccccc2)oc2c(C(=O)OCCN3CCCCC3)cccc2c1=O,inactive,inactive,inactive,inactive,inactive,inactive,inactive,inactive,inactive,inactive,inactive,inactive,inactive,inactive,,,,inactive,inactive,
CCCS(=O)c1ccc2nc(NC(=O)OC)[nH]c2c1 (stereo unspecified),inactive,16.9 µM (active),inactive,,inactive,inactive,inactive,,inactive,,5.96 µM (active),inactive,inactive,inactive,inactive,inactive,inactive,inactive,,inactive
C=CCCC=C,inactive,inactive,inactive,,inactive,inactive,inactive,inactive,inactive,,inactive,inactive,inactive,inactive,inactive,inactive,,inactive,,inactive
CC(C)S,inactive,inactive,inactive,,inactive,inactive,inactive,inactive,inactive,inactive,inactive,inactive,inactive,inactive,inactive,inactive,,inactive,,inactive
CN1C(=O)CC(c2ccccc2)C1=O (stereo unspecified),inactive,inactive,inactive,,,inactive,inactive,inactive,inactive,,inactive,inactive,inactive,inactive,inactive,inactive,,inactive,inactive,inactive
CC(C)C(=O)OC/C=C/c1ccccc1,inactive,inactive,inactive,inactive,inactive,inactive,inactive,inactive,inactive,inactive,inactive,inactive,inactive,inactive,inactive,,,inactive,,
CC(C)CCCCCCc1ccc(OCCOCCO)cc1,inactive,inactive,inactive,,inactive,inactive,inactive,inactive,inactive,,inactive,inactive,inactive,inactive,,inactive,inactive,inactive,,inactive
CC(C)O,inactive,inactive,inactive,,inactive,inactive,inactive,inactive,inactive,,inactive,inactive,,,29.3 µM (active),inactive,,inactive,inactive,inactive
CO[C@@]1(NC(=O)CSCC#N)C(=O)N2C(C(=O)O)=C(CSc3nnnn3C)CS[C@@H]21,inactive,inactive,inactive,inactive,inactive,inactive,inactive,inactive,inactive,inactive,inactive,inactive,inactive,inactive,inactive,,,inactive,inactive,
CC(=O)N(CC(O)CN(C(C)=O)c1c(I)c(C(=O)NCC(O)CO)c(I)c(C(=O)NCC(O)CO)c1I)c1c(I)c(C(=O)NCC(O)CO)c(I)c(C(=O)NCC(O)CO)c1I (stereo unspecified),inactive,inactive,inactive,,inactive,inactive,inactive,inactive,inactive,,inactive,inactive,inactive,inactive,inactive,inactive,,inactive,inactive,inactive
CCCCNc1ccc(C(=O)OCCN(CC)CC)cc1,inactive,inactive,inactive,inactive,,inactive,inactive,inactive,inactive,,inactive,inactive,inactive,inactive,,inactive,,inactive,,
